Screening results as filed in PubChem.
Pf apPOL block = Pf-apPOL DNA polymerase inhibition; Recombinant Pf-apPOL, molecular beacon fluorescence, 1.5 h; inhibition, % at 10 µM; 210,000 tested, 0.25% active
mHTT-CaM PPI inh = disrupts binding of mutant huntingtin to calmodulin | AID 1671202 | 190,000 tested, 3.6% active | AlphaScreen His-mHTT/GST-CaM binding, luminescence | inhibition, % at 15 µM | P42858;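 also: 0% = both proteins with DMSO and 100% = one protein alone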
* marks the source's active call; other numbers are inactive results; i = inactive; · = no result given. Only some compounds are listed: those with a hit (about 3.6% of all), similar ones and a draw of the others. Rule as the data show it: active = inhibition above about 50%; inactive = the rest.

SMILES	Pf apPOL block	mHTT-CaM PPI inh
Cn1nc(C(C)(C)C)cc1C(C)(C)C	2.2	·
O=S(=O)(c1ccc(F)cc1)N1CCc2nc(-c3ccccc3)ncc2C1	3.0	-4.5
O=C(OCC1OC(O)C(O)(COC(=O)c2cc(O)c(O)c(O)c2)C1O)c1cc(O)c(O)c(O)c1 (stereo unspecified)	64.2*	·
O=C(NCCc1cscn1)C1CCN(C(=O)c2cccc(F)c2)CC1	-2.8	-6.6
CC(C)(C)C1(C)OC2COCCOCCOCCOCC2O1 (stereo unspecified)	-2.6	13.0
O=C(CCCS(=O)(=O)c1ccc(Cl)cc1)Nc1ccc2c(c1)C(=O)NC2=O	-7.1	14.9
Cc1cccnc1NC(=O)Cn1cnc(-c2cccs2)cc1=O	-7.1	-8.6
COc1ccc(-c2ccccc2)cc1NCc1ccccn1	-11.6	72.5*
O=C(c1ccsc1)N1CCCC(c2ccnc(Nc3cccc(F)c3)n2)C1 (stereo unspecified)	-1.9	67.4*
COc1ccc(Cl)cc1NC(=O)CSc1ncccn1	9.1	-4.0
Cc1cc(O)c(C(C)C)cc1N1C(=O)c2ccc(F)cc2C1=O	7.4	7.0
COc1ccc(/C=c2\sc3nc4cc(C)c(C)cc4n3c2=O)cc1	-3.7	-1.0
COc1cc(/C=C(\C#N)c2[nH]nc(N)c2C#N)cc(OC)c1OC	-2.8	-4.6
N#C/C(=C\c1ccc(Br)cc1)c1nc(C2CC2)cs1	-2.6	-41.3
Cc1ccc(-c2ccc(/C=C/[N+](=O)[O-])o2)c(Br)c1	0.6	79.1*
N#Cc1c(N)sc2c1CCCC2	-2.0	4.3
CC1(C)C(C=C(Cl)Cl)C1C(=O)Nc1ccccc1[N+](=O)[O-] (stereo unspecified)	-2.8	56.0*
Nc1nonc1/C(=N/O)N1CCOCC1	·	i
COc1cc(/C=C2\C(=O)NN(c3ccc(F)c(Cl)c3)C2=O)ccc1O	1.0	33.0
O=C(NC1=NCCS1)c1ccc([N+](=O)[O-])o1	0.6	·
CCOCCCNC(=O)N1CCC2(C1)C(=O)Nc1ccccc12 (stereo unspecified)	0.2	7.0
CC(C)Cc1nnc(NC(=O)c2c(O)c3ccccc3n(C)c2=O)s1	-5.2	-3.1
Cc1c(F)cccc1NC(=O)c1cnc(-c2ccc(F)cc2)nc1-c1ccncc1	77.4*	12.6
Cc1cccc(NC(=O)C2CCN(c3cnn(C)c(=O)c3)CC2)c1	-1.1	-1.9
CCOC(=O)C(C)Oc1ccc2c(c1)OC(=Cc1cccc(F)c1)C2=O (stereo unspecified)	3.1	8.1
SMILES	Pf apPOL block	mHTT-CaM PPI inh
O=C(O)c1ccc(C2Nc3ccc(F)cc3C3C=CCC32)cc1 (stereo unspecified)	-7.6	79.0*
Cc1ccc(-c2noc(-c3cccnc3N3CCC(C(=O)NCC(C)C)CC3)n2)cc1	-1.8	-15.2
COc1cccc(C(=O)N2CC(CN(C)C)C3(CCOCC3)C2)c1 (stereo unspecified)	-1.6	-1.4
COc1cccc(Nc2ncc3c(n2)CCN(Cc2ccc(OC(C)C)cc2)C3)c1	-1.4	50.9*
N#CC1=C(N)Oc2n[nH]c(-c3ccc(Cl)c(Cl)c3)c2C1c1cccc(O)c1 (stereo unspecified)	-0.2	100.0*
C=CCn1c(=N)n(CC(O)c2ccc(Br)cc2)c2ccccc21 (stereo unspecified)	-3.2	5.8
Cc1ccc(-c2csc(N)n2)c(C)c1	-2.8	13.2
Cc1ccc(OCC(=O)Nc2ccc(F)cc2F)cc1C	-5.6	-13.9
COc1ccc(C(=O)N2CC(=O)Nc3ccc(Cl)cc3C2c2ccc(F)cc2)c(OC)c1 (stereo unspecified)	-3.0	43.0
COc1ccccc1N/C(C)=C/C(=O)c1ccccc1	-4.0	22.1
CC(=O)N1CCCC(c2ccnc(Nc3cccc(C)c3)n2)C1 (stereo unspecified)	-6.8	10.9
O=C(NCc1ccccc1)c1ccn2c(-c3ccccc3)nnc2c1	1.9	-0.8
Cc1cccc(C2=NN(c3ccc(Br)cc3)[C@@H](C(=O)N3CCOC3=O)[C@@H]2C)c1	8.9	2.6
Cc1ccc(Cl)cc1NC(=O)C1CC(=O)N(CCc2c[nH]c3ccc(F)cc23)C1 (stereo unspecified)	-3.6	88.8*
Cc1ccc(Cl)cc1NC(=O)CN(C)S(=O)(=O)c1ccc2[nH]c3c(c2c1)CCCC3	-1.9	42.3
N=C(N)N=C(N)N1CCOCC1	·	-5.0
Cc1cc(S(=O)(=O)N2CCC3(C2)C(=O)Nc2ccccc23)ccc1F (stereo unspecified)	8.4	96.1*
CCc1ccc(N2N=C(C)/C(=C\c3ccc(N(C)C)cc3)C2=O)cc1	-1.2	70.0*
Cc1ccc(C2=N/C(=C\c3ccccc3F)C(=O)O2)cc1	-0.3	-1.0
CC1CCN(C(=O)c2cc3n(n2)C(C(F)(F)F)CC(c2ccccc2)N3)C2CCCCC12 (stereo unspecified)	-10.6	58.0*
COc1ccc(NC(=O)[C@@H]2CC=C[C@@H]3CCN(Cc4ccccc4)C(=O)[C@@H]32)cc1	-4.2	2.2
COc1ccccc1NC(=O)c1c(NCc2ccccn2)sc2c1CCCCC2	-16.9	73.0*
O=C(Nc1c(Cl)c(Cl)c(O)c(Cl)c1Cl)c1ccccc1	-9.6	85.0*
COc1cc(-c2noc(C)c2C#Cc2ccc(N)cc2)cc(OC)c1OC	-4.4	13.2
